# Source: PubChem BioAssay (National Center for Advancing Translational Sciences (NCATS))
# JMJD2A Tudor inh: JMJD2A Tudor domain (human) inhibition | O75164 | AlphaScreen JMJD2A-Tudor / H3K4me3 peptide binding | Potency, µM (titrated, usually from 114 µM), for inactives: at the highest dose activity change, negative = inhibition, most hits filed as inhibitors | 4.4% of 390,000 active | AID 504339; note: % is set by controls: 0 for no effect and ±100 for the full control effect; nearly all actives have a fitted effect of over 50% in size
# HP1b binding inh: inhibitors of HP1-beta chromodomain binding to methylated histone tails | P83916 | AID 540317 | Potency, µM (series often up to 114 µM), without a hit: at the top dose activity change, negative = inhibition, usual class: inhibitors | AlphaScreen HP1-beta / biotin-H3K9me3 peptide binding | 0.56% of 390,000 active; note: nearly all actives have a fitted effect of over 70% in size
#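 HP1-beta protein (50 nM final) preincubated 30 min at room temperature with biotinylated H3(1-18)K9me3 peptide (50 nM) in PBS pH 7.4, 0.01% Tween-20, then compound added for 30 min. AlphaScreen streptavidin donor/nickel chelate acceptor beads (10 ug/mL final), 30 min dark, luminescence read.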
# Sfp inh: inhibitors of Bacillus subtilis Sfp phosphopantetheinyl transferase; Q9F4F7; AID 1490; 3.5% of 310,000 active; Biochemical Sfp PPTase activity, qHTS; Potency, µM, without a hit: largest response in the series, negative = inhibition, most hits filed as inhibitors;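 note: the enzyme is Sfp with the accession as filed and its product quenches rhodamine fluorescence; 0% = enzyme reaction without inhibitor and -100% = no enzyme wells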
#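 Buffer: 50 mM Hepes-Na pH 7.6, 10 mM MgCl2, 0.01% Nonidet P-40, 0.01% BSA. Enzyme 15 nM, pre-exposed to compound 15 min; substrates then added and fluorescence change tracked over 30 min.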
# BAZ2B block: blocks human BAZ2B. AlphaScreen BAZ2B-H3K14Ac peptide displacement. Q9UIF8. Potency, µM (highest dose often 114 µM), for inactives: at the highest dose activity change, negative = inhibition, hits mostly inhibitors. AID 504333. 4.4% of 360,000 active; note: % is set by controls: 0 for no effect and ±100 for the full control effect; nearly all actives have a fitted effect of over 60% in size
#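 BAZ2B 50 nM plus b-H3(5-23)K14Ac 50 nM, PBS pH 7.4/0.01% Tween-20, 30 min RT; compound added (max 110 uM), 30 min RT; streptavidin donor/Ni-chelate acceptor beads 10 ug/mL final, 20 min dark; AlphaScreen read.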
# G9a block: inhibitors of human histone lysine methyltransferase G9a. Q96KQ7. G9a H3K9 monomethylation, AlphaScreen, 2 h. Potency, µM (series often up to 102 µM), for inactives: at the highest dose activity, negative = inhibition, hits mostly inhibitors. 8.8% of 350,000 active; note: % is set by controls: 0 for no effect and ±100 for the full control effect; nearly all actives have a fitted effect of over 75% in size
#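 Signal arises when biotinylated H3K9 peptide, once monomethylated, bridges streptavidin donor and antibody-captured acceptor beads. Enzyme at 20 nM was preincubated 15 min with test compounds; peptide 500 nM and SAM 20 uM then reacted for 2 h.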
# TDP1 block: TDP1 (human) enzyme inhibition; Potency, µM (series often up to 130 µM), for the others: at the top dose activity change, negative = inhibition, most hits filed as inhibitors; recombinant TDP1, AlphaScreen DNA substrate cleavage; 0.28% of 350,000 active; AID 485290; note: % is set by controls: 0 for no effect and ±100 for the full control effect; nearly all actives have a fitted effect of over 40% in size
# Target sequence (Q9NUW8 whole entry, looked up): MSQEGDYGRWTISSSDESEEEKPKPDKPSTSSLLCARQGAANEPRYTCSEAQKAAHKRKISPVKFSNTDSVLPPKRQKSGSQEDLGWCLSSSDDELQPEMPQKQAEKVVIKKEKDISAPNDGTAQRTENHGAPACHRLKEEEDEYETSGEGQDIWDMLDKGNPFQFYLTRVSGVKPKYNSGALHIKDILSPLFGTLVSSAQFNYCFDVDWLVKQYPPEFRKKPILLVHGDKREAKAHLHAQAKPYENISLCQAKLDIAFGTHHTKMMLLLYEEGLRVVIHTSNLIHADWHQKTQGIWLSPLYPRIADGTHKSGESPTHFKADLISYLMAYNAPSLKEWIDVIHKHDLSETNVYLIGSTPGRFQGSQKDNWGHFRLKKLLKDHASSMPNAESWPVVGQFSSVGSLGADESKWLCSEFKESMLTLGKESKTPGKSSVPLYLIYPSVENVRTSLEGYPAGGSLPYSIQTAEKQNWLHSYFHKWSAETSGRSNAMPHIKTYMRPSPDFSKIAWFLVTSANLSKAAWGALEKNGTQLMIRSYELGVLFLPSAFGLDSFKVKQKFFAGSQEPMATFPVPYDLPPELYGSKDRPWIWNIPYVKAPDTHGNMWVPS
#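 Recombinant E. coli-expressed Tdp1 (1 nM) preincubated with compound 15 min at RT, then 5'-biotin/3'-phosphotyrosine-FITC DNA substrate (15 nM) added for 5 min. AlphaScreen beads (10 ug/ml) added, 10 min RT; tyrosine-FITC cleavage read as signal loss.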
# The depositor's hits bear a star; ? = inconclusive; / = no result given; [ ] = remark or other dose. Hits are enriched below; roughly 12% of the tested compounds scored in any of these assays. Calls come from the whole dose curve; as a rule, active = well fitted curve in the direction sought with a large enough effect; inconclusive = small, poorly fitted or top-dose-only effect, or another doubt; inactive = no such curve, though single readings can be large; an effect the other way counts as inactive or inconclusive. Potency is the fitted concentration of half-maximal effect.
SMILES,JMJD2A Tudor inh,HP1b binding inh,Sfp inh,BAZ2B block,G9a block,TDP1 block
O=C(Nc1cccc(Cl)c1)C1CCCN(c2nn3cc(-c4ccc(F)cc4)nc3s2)C1 (configuration not stated),-19%,1%,/,5%,?,4%
COc1ccc(CNc2oc(-c3ccccc3)nc2C#N)cc1,?,-17%,-12%,45µM*,40µM*,5%
CCCS(=O)(=O)N1CCN(CC2CC3C=CC2C3)CC1 (configuration not stated),-28%[11.4 µM],?,-26%,50µM*,5.6µM*,-4%
Cc1ccc(-c2nc(CN(C)C)cc(CN(C)C)c2O)cc1,?,27%,-1%,?,50µM*,6%
Cn1c(=O)c(=O)n(C)c2cc(N3CCCC3)c(NC(=O)c3ccccc3F)cc21,-7%,24%,/,1%,4%[59 µM],-8%
Cc1nn(C)c2c1c(C(F)(F)F)cc(=O)n2CC(=O)NC(C)(C)C,3%,1%,/,-4%,-2%[59 µM],3%
O=C(Nc1ccncc1)c1ccc(Cl)c(S(=O)(=O)N2CCc3ccccc32)c1,?,-17%,/,50µM*,?,-4%
CN(C)C=C1C(=O)c2ccccc2C1=O,-7%,34%,5%,-2%,?,3%
COc1ccc(C(CC(=O)O)N2Cc3ccccc3C2=O)cc1OC (configuration not stated),4%,38%,14%,-3%,5%,/
COc1ccc(CNC(=O)C2=CC(c3ccc(C)cc3)=NS(=O)(=O)N2C)cc1,-28%,16%,-1%,-29%,8%,/
CCOC(=O)C1=C(N)N2C(=O)CSC2=C(C(=O)OC)C1,-30%,38%,56µM*,?,50µM*,6%
O=c1c2c3c(sc2nnn1Cc1ccc(Br)cc1)CCCC3,15%,46%,/,22%,64%[59 µM],-1%
CC(C)(C)NC(=O)C(Cc1ccccc1)N1C(=O)c2ccccc2C1=O (configuration not stated),-17%,22%,13%,11%,-6%,0%
CN(Cc1ccccc1)S(=O)(=O)c1ccc(Cl)c(C(=O)NCCCN2CCOCC2)c1,-8%,22%,/,-1%,-38%,/
Cc1ccccc1NC(=O)C1C2CCC(O2)C1C(=O)O (configuration not stated),12%,12%,19%,11%,-7%[59 µM],-5%
CCOC(=O)c1sc(=S)[nH]c1C,14µM*,?,/,/,/,/
COC(=O)c1cc(N2C(=O)C3C(C2=O)C2(C)C=CC3(C)O2)ccc1Cl (configuration not stated),/,/,7.9µM*,?,?,2%
CCOc1ccc(-c2nc(CSc3nnc(N)s3)cs2)cc1,1%,10%,10%,-6%,-4%[12.7 µM],-8%
O=C(Cc1cccs1)N/N=C/c1ccccn1,?,32%,?,-19%,1.4µM*,1%
COc1ccccc1Nc1nc(-c2sc(NC(=O)c3ccc([N+](=O)[O-])cc3)nc2C)cs1,/,/,-9%,?,45µM*,11%
COc1ccc(/C=C/C(=O)c2cc(Cl)ccc2O)c(OC)c1,?,?,?,25µM*,/,/
CC12CCC(C(=O)NNC(=O)c3ccc(Br)cc3)(OC1=O)C2(C)C (configuration not stated),-16%,14%,7%,-1%,-16%,2%
CCc1nc(Nc2ccccc2OC)c2oc3ccccc3c2n1,4%,56%,-21%,-3%,50µM*,/
Cc1ccc(SCc2nc(-c3ccc(C(=O)NCC(C)c4ccccc4)cc3)oc2C)cc1 (configuration not stated),-18%,31%,/,-11%,-19%[59 µM],3%
COc1cc(OC)c(NC2=C(c3ccc(C(F)(F)F)cc3)C(=O)c3ccccc32)cc1Cl,20µM*,?,/,?,?,2%[12.3 µM]
SMILES,JMJD2A Tudor inh,HP1b binding inh,Sfp inh,BAZ2B block,G9a block,TDP1 block
OCCC1CN(Cc2ccccc2O)CCN1CCCc1ccccc1 (configuration not stated),-12%,24%,19%,1%,?,/
c1ccc(-c2noc(-c3ccco3)n2)nc1,10%[11.4 µM],-12%,8%,11%,21%[59 µM],4%
CC(C)(C)[C@H](NC(=O)c1ccc(N)c(Cl)c1)C(=O)N1CCC[C@H]1C(=O)N[C@H](C#N)Cc1nn[nH]n1,/,/,/,-38%,?,/
CCOC(=O)C1CCN(c2nc(C)cc(C)c2C#N)CC1,27%,75%,8%,-4%,11%[12.7 µM],3%
CN(CC1COc2ccccc2O1)C(=O)c1cccc(S(=O)(=O)N2CCCC2)c1 (configuration not stated),-8%,23%,/,-5%,1µM*,2%
CC(NCc1ccco1)C(=O)N1CCc2ccccc2C1 (configuration not stated),11µM*,?,-3%,56µM*,?,2%
COc1ccc(CCN2C(=O)c3[nH]nc(-c4ccccc4O)c3C2c2ccc(OC)c(OC)c2)cc1 (configuration not stated),-18%,33%,/,-23%,9%[59 µM],5%
COc1cccc(N2CCN(C(=O)c3ccc(CS(=O)c4ccc(C)cc4)o3)CC2)c1 (configuration not stated),-11%,3%[57 µM],8%,-27%,50µM*,4%
COc1ccc(CNc2nc(NCc3ccc(OC)cc3)n(C(=O)c3ccccc3[N+](=O)[O-])n2)cc1,?,12%,7%,-1%,6.3µM*,2%
Cc1ccc(-c2nnc(NC3CCCC3)s2)cc1,-9%,33%,3%,-1%,56%,/
C#CCOCCOCCOCCNc1nc(N2CCN(C(=O)CCCCCCCCCCNC(=O)Cn3cc(CCCCCN)nn3)CC2)nc(N2CCN(C(=O)CCCCCCCCCCNC(=O)[C@H]([C@@H](C)CC)n3cc(CCCCN=C(N)N)nn3)CC2)n1,56µM*,?,/,56µM*,4%[2.33 µM],15%
CCc1cccc(CC)c1-n1c(-c2cccnc2)n[nH]c1=S,?,22%,-10%,-23%,?,8%
CC(C)=CC(=O)Oc1ccc(C(=O)N(C)c2ccccc2I)cc1,-14%,40%,5%,/,/,4%
CCCC[C@@H]1C[C@H]1C(NC(=O)c1ccco1)c1ccccc1 (some centres not stated),/,/,10%,/,/,6%
CN(C)c1ccc(S(=O)(=O)NCC(=O)NCCOc2ccccc2F)cc1[N+](=O)[O-],-31%,-13%,/,-33%,50µM*,-12%
Cc1ccnc(NS(=O)(=O)c2ccc(NC(=O)C3C4C=CC(C4)C3C(=O)O)cc2)n1 (configuration not stated),8%,26%,9%,-14%,/,50µM*
COc1ccc([C@]23Cc4ccccc4C(O2)c2c(c4ccc(OC)cc4oc2=O)O3)cc1,/,/,3%,?,6%[2.33 µM],/
Cc1nc(SCc2ccccc2F)c2oc3ccccc3c2n1,62%,68%,79µM*,33%,58%[59 µM],/
COc1cc(/C=C(\C#N)c2nc3c(s2)CCCC3)ccc1O,/,/,-21%,56µM*,?,7%
OCCC1CN(Cc2c(O)ccc3ccccc23)CCN1CCc1ccccc1 (configuration not stated),?,-2%,2%,-29%,2µM*,10%
COc1ccc(C2=NOC(Cn3nc(C(=O)NCc4ccco4)cc3-c3ccccc3)C2)cc1 (configuration not stated),-30%,18%,/,-35%,-11%[2.33 µM],3%
O=C(Oc1ccc(/C=N/O)cc1)c1ccccc1Cl,-4%,38%,-9%,-26%,?,-3%
CN(C(=O)CSc1nc2ccccc2n1C)C1CCS(=O)(=O)C1 (configuration not stated),4%,45%,/,0%,5%[12.7 µM],0%
Cc1cc(=O)[nH]c(SCC(=O)Nc2nc3c(s2)CCCC3)n1,-8%,25%,13%,-9%,0%,8%
O=[N+]([O-])c1ccc(Cl)cc1Sc1nc2ccccc2o1,45µM*,13µM*,-5%,14µM*,?,10%
